The values that follow come from ChEMBL document CHEMBL2218924, “A broad activity screen in support of a chemogenomic map for kinase signalling research and drug discovery” (Biochem J, 2013).

The target of assay [1] is T1, Serine/threonine-protein kinase 17A (Homo sapiens) (UniProt Q9UEE5).
T1 sequence (whole entry): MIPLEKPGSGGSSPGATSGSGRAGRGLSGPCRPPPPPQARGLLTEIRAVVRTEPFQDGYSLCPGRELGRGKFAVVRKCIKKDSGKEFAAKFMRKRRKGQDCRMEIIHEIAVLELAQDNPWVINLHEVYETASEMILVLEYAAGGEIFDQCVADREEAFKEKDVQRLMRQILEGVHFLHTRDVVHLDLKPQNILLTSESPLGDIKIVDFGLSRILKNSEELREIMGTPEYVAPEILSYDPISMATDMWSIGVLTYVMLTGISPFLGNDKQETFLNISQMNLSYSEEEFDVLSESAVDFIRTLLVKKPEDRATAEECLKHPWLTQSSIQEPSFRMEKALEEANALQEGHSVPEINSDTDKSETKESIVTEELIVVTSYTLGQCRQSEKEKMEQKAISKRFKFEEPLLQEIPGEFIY
The settings on record: at 10 µM.

Assay [2] addresses T2, Dual specificity tyrosine-phosphorylation-regulated kinase 2 (Homo sapiens) (UniProt Q92630).
T2 sequence (whole entry): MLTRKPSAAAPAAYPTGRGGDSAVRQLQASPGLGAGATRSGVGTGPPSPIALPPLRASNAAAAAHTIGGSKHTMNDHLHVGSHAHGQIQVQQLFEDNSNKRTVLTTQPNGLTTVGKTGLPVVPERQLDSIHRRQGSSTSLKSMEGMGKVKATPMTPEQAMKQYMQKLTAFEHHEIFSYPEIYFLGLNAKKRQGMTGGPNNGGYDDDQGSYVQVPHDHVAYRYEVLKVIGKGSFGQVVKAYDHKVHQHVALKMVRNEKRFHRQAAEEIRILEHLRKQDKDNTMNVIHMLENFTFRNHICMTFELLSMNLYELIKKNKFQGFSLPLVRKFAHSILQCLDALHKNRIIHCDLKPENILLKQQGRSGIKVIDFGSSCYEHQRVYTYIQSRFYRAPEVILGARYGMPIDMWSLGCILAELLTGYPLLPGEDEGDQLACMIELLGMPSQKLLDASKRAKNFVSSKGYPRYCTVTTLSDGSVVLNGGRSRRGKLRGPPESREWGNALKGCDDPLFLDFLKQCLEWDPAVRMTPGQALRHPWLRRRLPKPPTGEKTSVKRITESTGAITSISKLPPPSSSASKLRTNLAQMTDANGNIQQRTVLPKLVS
The settings on record: at 1 µM.

Assay [3] has as its target T2, Dual specificity tyrosine-phosphorylation-regulated kinase 2 (Homo sapiens). The settings on record: at 10 µM.
Assay [4] addresses T3, Ephrin type-A receptor 1 (Homo sapiens) (UniProt P21709).
T3 sequence (whole entry): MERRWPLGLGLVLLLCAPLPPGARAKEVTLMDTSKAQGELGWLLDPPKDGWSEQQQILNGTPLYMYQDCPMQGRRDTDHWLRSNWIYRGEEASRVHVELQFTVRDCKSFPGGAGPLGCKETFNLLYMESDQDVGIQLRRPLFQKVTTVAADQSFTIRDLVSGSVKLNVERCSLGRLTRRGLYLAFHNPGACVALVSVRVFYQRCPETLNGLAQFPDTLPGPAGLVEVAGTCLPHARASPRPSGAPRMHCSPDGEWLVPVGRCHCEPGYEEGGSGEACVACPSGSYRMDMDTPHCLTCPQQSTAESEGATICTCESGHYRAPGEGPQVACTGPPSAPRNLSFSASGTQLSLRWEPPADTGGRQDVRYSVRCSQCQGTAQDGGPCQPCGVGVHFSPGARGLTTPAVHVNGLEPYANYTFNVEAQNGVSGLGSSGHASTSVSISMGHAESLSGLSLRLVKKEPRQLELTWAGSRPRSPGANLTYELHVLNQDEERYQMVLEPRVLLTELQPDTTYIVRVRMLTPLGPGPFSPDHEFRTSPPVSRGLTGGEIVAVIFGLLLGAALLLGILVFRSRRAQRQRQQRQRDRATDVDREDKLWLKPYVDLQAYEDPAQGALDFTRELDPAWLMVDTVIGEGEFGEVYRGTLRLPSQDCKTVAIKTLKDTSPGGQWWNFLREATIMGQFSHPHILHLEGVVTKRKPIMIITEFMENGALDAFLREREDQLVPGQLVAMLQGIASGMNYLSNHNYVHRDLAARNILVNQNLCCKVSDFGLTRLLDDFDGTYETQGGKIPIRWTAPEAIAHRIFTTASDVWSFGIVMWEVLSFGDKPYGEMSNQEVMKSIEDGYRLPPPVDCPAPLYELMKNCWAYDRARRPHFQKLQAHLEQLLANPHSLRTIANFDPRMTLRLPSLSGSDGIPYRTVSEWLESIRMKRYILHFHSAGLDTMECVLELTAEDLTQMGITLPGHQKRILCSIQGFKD
The note with it: at 1 µM.

Assay [5] concerns the target T3, Ephrin type-A receptor 1 (Homo sapiens). The settings on record: at 10 µM.
The target of assay [6] is Ephrin type-A receptor 2 (Homo sapiens) (UniProt P29317). The note with it: at 1 µM.
The target is the same in assay [7]. The settings on record: at 10 µM.
Assay [8] has as its target T4, Ephrin type-A receptor 3 (Homo sapiens) (UniProt P29320).
T4 sequence (whole entry): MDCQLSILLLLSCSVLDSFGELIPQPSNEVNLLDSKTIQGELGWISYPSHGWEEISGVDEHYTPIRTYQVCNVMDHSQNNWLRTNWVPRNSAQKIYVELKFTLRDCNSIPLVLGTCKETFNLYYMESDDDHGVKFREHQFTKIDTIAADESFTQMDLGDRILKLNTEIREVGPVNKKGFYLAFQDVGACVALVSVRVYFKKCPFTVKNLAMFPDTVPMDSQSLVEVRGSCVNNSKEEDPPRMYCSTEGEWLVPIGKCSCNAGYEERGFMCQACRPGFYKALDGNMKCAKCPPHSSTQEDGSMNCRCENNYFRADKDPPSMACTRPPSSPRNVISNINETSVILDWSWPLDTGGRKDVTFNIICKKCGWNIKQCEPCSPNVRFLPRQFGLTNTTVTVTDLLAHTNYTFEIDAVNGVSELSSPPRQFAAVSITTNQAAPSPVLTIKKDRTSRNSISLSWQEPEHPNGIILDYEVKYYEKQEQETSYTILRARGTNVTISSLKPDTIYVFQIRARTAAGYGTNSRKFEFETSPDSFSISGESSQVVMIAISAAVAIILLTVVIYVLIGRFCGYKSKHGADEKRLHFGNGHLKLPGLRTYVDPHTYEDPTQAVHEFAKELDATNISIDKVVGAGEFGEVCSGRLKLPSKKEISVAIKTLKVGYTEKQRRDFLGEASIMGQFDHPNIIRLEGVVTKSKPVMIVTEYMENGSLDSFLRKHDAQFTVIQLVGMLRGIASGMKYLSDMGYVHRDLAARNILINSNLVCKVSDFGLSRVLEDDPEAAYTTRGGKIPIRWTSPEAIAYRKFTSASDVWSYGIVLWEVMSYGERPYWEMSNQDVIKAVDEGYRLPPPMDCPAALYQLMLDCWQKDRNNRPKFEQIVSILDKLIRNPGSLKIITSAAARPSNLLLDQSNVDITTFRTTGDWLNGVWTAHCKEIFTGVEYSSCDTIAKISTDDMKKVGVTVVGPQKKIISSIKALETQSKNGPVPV
The note with it: at 1 µM.

For assay [9], the target named is T4, Ephrin type-A receptor 3 (Homo sapiens). The note with it: at 10 µM.
The target in assay [10] is Ephrin type-A receptor 4 (Homo sapiens) (UniProt P54764). The note with it: at 1 µM.
The target is the same in assay [11]. The note with it: at 10 µM.
In assay [12] the target is Ephrin type-A receptor 5 (Homo sapiens) (UniProt P54756). The settings on record: at 1 µM.
Assay [13] has the same target. The note with it: at 10 µM.
Assay [14] has as its target Ephrin type-A receptor 7 (Homo sapiens) (UniProt Q15375). The note with it: at 1 µM.
For assay [15] the target is unchanged. The note with it: at 10 µM.
The target of assay [16] is T5, Ephrin type-A receptor 8 (Homo sapiens) (UniProt P29322).
T5 sequence (whole entry): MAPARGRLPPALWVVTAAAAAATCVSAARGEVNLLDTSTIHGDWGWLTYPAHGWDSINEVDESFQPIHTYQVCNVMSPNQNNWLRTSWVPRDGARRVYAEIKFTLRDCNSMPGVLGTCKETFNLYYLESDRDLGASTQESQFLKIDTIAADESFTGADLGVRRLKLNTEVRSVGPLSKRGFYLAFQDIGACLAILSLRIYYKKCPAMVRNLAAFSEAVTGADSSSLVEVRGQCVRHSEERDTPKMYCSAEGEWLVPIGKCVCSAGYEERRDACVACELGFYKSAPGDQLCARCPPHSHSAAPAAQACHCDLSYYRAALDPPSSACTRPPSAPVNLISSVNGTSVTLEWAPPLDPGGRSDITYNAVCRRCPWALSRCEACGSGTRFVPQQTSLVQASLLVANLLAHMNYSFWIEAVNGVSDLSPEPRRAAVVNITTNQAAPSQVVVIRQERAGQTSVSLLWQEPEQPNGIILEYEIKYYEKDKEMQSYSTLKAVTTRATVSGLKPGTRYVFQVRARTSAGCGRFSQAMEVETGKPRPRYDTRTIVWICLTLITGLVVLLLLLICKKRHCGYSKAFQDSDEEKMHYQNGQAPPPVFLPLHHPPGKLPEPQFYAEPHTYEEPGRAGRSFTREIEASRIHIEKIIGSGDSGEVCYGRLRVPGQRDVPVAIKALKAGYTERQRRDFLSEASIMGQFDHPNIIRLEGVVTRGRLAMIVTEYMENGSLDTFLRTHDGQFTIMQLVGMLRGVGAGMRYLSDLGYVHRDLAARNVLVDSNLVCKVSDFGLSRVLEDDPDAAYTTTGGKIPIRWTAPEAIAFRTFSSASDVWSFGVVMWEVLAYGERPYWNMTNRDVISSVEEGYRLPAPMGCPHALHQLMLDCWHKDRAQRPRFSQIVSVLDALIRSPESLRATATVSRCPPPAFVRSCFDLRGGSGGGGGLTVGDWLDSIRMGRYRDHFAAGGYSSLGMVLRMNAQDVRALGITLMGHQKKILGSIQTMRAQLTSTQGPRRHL
The note with it: at 1 µM.

Assay [17] addresses T5, Ephrin type-A receptor 8 (Homo sapiens). The note with it: at 10 µM.
The target in assay [18] is T6, Ephrin type-B receptor 1 (Homo sapiens) (UniProt P54762).
T6 sequence (whole entry): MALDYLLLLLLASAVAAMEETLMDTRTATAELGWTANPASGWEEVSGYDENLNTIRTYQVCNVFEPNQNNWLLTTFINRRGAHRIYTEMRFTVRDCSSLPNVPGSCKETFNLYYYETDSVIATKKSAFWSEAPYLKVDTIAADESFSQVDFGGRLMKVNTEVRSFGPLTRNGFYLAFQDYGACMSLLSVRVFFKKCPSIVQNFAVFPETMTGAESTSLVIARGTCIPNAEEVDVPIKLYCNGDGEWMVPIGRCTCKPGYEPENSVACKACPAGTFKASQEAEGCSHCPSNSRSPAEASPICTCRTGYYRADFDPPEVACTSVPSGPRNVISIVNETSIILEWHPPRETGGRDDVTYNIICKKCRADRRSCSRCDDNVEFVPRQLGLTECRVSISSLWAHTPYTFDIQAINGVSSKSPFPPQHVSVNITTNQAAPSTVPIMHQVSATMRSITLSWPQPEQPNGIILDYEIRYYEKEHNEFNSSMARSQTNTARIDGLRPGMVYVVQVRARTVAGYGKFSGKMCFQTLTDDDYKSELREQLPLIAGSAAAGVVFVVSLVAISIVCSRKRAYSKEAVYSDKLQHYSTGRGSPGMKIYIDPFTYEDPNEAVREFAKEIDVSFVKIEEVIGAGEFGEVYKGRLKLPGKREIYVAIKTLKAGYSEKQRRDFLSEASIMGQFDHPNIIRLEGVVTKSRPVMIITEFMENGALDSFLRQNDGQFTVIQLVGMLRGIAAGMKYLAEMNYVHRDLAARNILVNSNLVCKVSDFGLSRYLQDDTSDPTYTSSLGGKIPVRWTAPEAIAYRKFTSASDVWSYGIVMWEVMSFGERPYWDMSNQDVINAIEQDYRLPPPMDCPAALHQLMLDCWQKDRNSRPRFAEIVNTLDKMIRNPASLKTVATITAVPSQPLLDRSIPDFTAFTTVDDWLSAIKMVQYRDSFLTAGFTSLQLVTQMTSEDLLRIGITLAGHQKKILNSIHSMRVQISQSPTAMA
The settings on record: at 1 µM.

Sequence of Ephrin type-A receptor 2 (Homo sapiens) (P29317 whole entry): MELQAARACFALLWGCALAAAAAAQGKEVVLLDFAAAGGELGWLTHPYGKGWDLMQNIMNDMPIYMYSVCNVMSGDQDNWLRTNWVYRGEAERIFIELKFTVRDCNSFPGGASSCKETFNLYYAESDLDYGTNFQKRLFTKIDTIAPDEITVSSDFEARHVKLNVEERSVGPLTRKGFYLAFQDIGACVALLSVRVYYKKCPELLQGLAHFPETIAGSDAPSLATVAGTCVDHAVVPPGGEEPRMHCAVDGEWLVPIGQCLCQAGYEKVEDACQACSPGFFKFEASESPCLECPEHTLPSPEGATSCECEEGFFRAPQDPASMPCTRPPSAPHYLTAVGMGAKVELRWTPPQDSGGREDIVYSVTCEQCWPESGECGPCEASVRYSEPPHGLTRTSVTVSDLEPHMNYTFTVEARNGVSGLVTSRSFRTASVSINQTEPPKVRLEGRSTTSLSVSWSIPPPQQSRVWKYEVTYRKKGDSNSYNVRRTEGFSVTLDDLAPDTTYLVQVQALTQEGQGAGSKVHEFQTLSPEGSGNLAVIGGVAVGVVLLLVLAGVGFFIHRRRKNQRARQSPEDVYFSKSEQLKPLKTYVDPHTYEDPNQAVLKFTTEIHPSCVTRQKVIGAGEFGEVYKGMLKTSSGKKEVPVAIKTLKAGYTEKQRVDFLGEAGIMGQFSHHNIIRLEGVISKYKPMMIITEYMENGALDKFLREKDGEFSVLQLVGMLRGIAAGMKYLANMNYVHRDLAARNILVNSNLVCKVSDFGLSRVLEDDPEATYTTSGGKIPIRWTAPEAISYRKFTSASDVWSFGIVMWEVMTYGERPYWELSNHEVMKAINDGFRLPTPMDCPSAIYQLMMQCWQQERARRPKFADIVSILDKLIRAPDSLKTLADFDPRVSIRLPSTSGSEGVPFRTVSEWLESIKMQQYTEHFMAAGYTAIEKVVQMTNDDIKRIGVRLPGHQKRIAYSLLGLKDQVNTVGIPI
Sequence of Ephrin type-A receptor 4 (Homo sapiens) (P54764 whole entry): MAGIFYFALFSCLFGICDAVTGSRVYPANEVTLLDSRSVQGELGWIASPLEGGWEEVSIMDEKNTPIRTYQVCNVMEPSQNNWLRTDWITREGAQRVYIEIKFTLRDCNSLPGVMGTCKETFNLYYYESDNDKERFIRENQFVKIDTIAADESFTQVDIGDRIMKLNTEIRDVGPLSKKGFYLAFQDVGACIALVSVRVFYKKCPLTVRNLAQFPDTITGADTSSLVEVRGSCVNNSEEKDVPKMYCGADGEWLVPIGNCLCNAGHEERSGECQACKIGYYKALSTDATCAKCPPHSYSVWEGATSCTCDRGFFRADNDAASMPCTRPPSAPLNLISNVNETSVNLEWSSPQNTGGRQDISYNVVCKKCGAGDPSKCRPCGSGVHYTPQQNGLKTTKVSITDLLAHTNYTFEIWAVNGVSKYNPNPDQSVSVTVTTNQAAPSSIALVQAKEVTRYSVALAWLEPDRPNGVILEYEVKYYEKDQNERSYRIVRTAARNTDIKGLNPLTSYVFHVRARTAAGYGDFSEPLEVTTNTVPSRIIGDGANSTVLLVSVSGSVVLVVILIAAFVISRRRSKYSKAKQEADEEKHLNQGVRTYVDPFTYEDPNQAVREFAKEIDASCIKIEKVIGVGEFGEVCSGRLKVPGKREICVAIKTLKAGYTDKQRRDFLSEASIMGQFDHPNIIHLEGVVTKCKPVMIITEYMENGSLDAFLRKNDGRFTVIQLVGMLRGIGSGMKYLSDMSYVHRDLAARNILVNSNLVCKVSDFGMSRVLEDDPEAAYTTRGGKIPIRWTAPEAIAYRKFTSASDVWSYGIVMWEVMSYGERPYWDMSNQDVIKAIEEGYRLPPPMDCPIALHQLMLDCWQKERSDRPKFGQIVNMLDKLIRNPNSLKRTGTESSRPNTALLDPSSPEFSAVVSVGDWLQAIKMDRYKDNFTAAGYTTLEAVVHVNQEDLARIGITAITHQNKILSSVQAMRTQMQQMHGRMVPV
Sequence of Ephrin type-A receptor 5 (Homo sapiens) (P54756 whole entry): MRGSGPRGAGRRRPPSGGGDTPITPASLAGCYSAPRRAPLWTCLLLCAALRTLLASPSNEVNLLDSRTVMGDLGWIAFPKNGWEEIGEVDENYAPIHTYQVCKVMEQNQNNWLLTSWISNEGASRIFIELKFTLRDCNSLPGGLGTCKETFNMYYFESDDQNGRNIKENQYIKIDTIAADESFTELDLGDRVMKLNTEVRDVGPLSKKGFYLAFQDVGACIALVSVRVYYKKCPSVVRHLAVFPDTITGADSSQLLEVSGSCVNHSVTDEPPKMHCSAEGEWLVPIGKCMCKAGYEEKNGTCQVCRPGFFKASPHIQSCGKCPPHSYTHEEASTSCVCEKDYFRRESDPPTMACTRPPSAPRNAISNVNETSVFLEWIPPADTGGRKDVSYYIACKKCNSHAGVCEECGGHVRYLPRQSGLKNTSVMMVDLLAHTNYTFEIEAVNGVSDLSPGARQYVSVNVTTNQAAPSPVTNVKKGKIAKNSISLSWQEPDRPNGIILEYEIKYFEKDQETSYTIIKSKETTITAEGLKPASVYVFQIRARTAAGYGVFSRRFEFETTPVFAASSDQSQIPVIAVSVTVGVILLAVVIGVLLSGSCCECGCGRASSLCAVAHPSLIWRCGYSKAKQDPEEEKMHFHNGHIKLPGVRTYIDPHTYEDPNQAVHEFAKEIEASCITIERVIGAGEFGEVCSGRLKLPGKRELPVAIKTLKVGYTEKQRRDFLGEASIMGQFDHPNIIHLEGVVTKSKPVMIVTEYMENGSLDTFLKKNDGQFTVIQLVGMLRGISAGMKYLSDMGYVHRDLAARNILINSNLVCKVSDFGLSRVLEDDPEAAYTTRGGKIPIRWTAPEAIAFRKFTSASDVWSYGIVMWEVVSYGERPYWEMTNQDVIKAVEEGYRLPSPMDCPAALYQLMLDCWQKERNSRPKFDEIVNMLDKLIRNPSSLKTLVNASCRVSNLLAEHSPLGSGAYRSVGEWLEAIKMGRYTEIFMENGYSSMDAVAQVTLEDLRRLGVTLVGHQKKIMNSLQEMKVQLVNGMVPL
Sequence of Ephrin type-A receptor 7 (Homo sapiens) (Q15375 28-998 limits assumed): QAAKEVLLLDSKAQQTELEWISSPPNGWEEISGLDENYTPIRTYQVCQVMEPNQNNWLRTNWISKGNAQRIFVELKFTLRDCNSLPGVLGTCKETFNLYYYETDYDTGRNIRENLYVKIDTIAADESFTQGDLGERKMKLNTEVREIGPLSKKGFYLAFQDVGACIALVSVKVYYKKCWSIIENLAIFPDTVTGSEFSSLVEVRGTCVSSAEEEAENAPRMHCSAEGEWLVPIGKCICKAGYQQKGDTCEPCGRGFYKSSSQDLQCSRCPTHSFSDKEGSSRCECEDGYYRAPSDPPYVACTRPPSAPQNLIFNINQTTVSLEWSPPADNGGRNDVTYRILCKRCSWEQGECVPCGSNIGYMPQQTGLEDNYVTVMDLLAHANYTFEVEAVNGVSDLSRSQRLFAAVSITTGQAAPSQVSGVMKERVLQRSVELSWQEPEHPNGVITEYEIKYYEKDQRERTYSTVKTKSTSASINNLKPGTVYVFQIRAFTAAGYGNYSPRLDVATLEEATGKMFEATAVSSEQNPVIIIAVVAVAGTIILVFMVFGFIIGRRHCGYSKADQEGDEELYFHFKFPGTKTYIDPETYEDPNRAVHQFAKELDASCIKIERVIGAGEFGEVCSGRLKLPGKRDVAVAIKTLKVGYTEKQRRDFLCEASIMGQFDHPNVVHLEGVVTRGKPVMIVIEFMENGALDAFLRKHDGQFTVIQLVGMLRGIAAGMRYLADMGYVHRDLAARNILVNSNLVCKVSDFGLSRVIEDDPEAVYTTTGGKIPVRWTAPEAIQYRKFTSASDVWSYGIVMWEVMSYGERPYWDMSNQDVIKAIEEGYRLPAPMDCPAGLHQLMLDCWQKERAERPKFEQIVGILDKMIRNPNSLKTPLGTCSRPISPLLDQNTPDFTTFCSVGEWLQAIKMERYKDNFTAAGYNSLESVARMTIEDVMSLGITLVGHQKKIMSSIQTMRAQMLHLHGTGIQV

Regarding `Oc1n[nH]c2nnc(-c3c(-c4ccccc4)nn4ccccc34)cc12`, the residual activity worked out at 34% in assay [1]; 99% in assay [2]; 95% in assay [3]; 93% in assay [4]; 79% in [5]; 92% in assay [6]. Further, the residual activity in [7] is 109%; in [8] it was 94%; in assay [9], 90%; in [10], 96%; in [11], 103%; in assay [12], 113%. Moreover, the residual activity in assay [13] was determined as 95%; in [14] it was 94%; in [15], 88%; in [16], 86%; in [17], 89%; in [18], 97%.
For `N#Cc1cnc2cnc(NCc3cccnc3)cc2c1Nc1ccc(F)c(Cl)c1`, the residual activity in [1] worked out at 32%; in assay [4], 95%; in assay [5], 79%; in assay [6], 96%; in assay [7], 87%; in [8], 96%. Also, the residual activity amounted to 72% in [9]; 103% in assay [10]; 76% in assay [11]; 56% in [12]; 46% in assay [13]; 100% in assay [18].
